Bioassay records deposited in PubChem BioAssay by Broad Institute.
This is one part of a sample in which hits are shown more often than they occur.
STK33 inh – STK33 kinase inhibitors, primary screen, biochemical, luminescence, ADP-Glo, MBP substrate; 27,000 compounds, 0.44% hits; AID 2322, 2010; inhibition, % at 12.5 µM; in the data active = inhibition above about 20%
Target sequence (Q9BYT3 whole entry, looked up): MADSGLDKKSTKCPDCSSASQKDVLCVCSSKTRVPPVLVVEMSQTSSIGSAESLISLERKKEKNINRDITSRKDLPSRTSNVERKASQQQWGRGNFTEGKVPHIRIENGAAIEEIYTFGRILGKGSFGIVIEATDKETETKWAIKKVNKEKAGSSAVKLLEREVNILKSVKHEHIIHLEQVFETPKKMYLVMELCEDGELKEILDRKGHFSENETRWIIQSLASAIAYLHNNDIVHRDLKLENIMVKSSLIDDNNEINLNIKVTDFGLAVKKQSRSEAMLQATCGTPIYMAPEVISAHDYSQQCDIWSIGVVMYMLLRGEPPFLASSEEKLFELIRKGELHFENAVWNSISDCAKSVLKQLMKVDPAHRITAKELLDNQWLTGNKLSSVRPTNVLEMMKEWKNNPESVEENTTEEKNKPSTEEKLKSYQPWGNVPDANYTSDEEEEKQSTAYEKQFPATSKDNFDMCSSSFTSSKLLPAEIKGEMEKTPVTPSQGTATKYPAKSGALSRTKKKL
p53 PUMA act – mutant p53 pathway re-activators, primary screen, cell-based, SW480, luciferase, single point, HTS. SW480 PUMA-promoter luciferase, p53 mutant reactivation. activation, % at 9.98 µM. 28,000 compounds, 1.5% hits. AID 624151, 2012; in the data active = activation above about 52%
MITF inhib – inhibitors of MITF, primary screen, MITF inhibitor project, cell-based, luminescence. TRPM1 promoter luciferase, 24 h. inhibition, % (test concentration not listed). 37,000 compounds, 0.28% hits. AID 2240, 2010; in the data active = inhibition above about 85%;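 also: human melanocyte line stably carrying TRPM1 promoter luciferase reporter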
NOMO-1 viab – NOMO-1 AML cell viability reduction, primary screen, STK33 inhibitor project, CellTiter-Glo luminescence; NOMO-1 AML viability, 72 h; inhibition, % (concentration not given with the values); 37,000 compounds, 7.5% hits; AID 2330, 2010; in the data active = inhibition above about 80%
The depositor's hits bear a star; ? = inconclusive; · = no result shown.

SMILES	STK33 inh	p53 PUMA act	MITF inhib	NOMO-1 viab
C[C@@H]1CN([C@@H](C)CO)C(=O)Cc2cc(NC(=O)Nc3ccc(C(F)(F)F)cc3)ccc2O[C@@H]1CN(C)S(=O)(=O)c1ccc(F)cc1	-8	·	17	100*
CCc1ccc(N2C(N)=C(C#N)C(c3cccc(Cl)c3)c3c(C)noc32)cc1 (configuration not stated)	·	·	1	-11
C[C@@H]1CN([C@H](C)CO)C(=O)c2cccc(NC(=O)c3cnccn3)c2O[C@H]1CN(C)Cc1ccc(Cl)c(Cl)c1	·	·	24	96*
O=C(CC(Sc1ccccc1C(=O)O)c1ccc(F)cc1)c1ccc(F)cc1 (configuration not stated)	·	·	9	117*
CS(=O)(=O)N(CC(=O)Nc1cccc(Br)c1)c1ccc(F)c(Cl)c1	2	-10	18	45
S=C(NCc1ccccc1Cl)NC12CC3CC(CC(C3)C1)C2	4	·	47	115*
C[C@H]1CN([C@@H](C)CO)C(=O)c2cccc(NC(=O)Nc3cccc4ccccc34)c2O[C@H]1CN(C)Cc1ccc(Oc2ccccc2)cc1	·	·	17	93*
C[C@@H]1CN([C@@H](C)CO)C(=O)Cc2cc(NC(=O)Nc3ccc(C(F)(F)F)cc3)ccc2O[C@@H]1CN(C)C(=O)Nc1ccc(F)cc1	1	·	23	115*
COc1ccc(S(=O)(=O)N(C)C[C@@H]2Oc3ccc(NC(=O)Nc4ccc5c(c4)OCO5)cc3CC(=O)N([C@H](C)CO)C[C@@H]2C)cc1	1	-5	34	114*
O=C(Cn1c(=O)oc2ccccc21)Nc1cccc([N+](=O)[O-])c1	2	-15	7	28
C=CCN1C(=O)CN2c3ccccc3C(C)(C)C12C (configuration not stated)	·	·	9	-11
C[C@H](CO)N1C[C@H](C)[C@H](CN(C)C(=O)Nc2ccccc2)Oc2ccc(NC(=O)Nc3ccc(C(F)(F)F)cc3)cc2CC1=O	·	·	8	92*
CCOC(=O)c1ccc(NC(=O)CSc2nc3cc4ccccc4cc3[nH]2)cc1	11	-65	-9	111*
Cc1ccc(S(=O)(=O)Nc2ccc3c(c2)C(=O)N([C@@H](C)CO)C[C@H](C)[C@H](CN(C)Cc2ccc(-c4ccccc4)cc2)O3)cc1	4	·	-1	56
C[C@H]1CN([C@@H](C)CO)C(=O)c2cc(NS(=O)(=O)c3ccc(Cl)cc3)ccc2O[C@@H]1CN(C)Cc1ccc(Cl)c(Cl)c1	5	·	51	100*
C[C@H](CO)N1C[C@H](C)[C@H](CN(C)Cc2ccc(C(=O)Nc3ccccc3N)cc2)Oc2ccc(NC(=O)CCC(F)(F)F)cc2CC1=O	·	·	24	141*
C[C@H](CO)N1C[C@H](C)[C@H](CN(C)Cc2ccc3c(c2)OCO3)Oc2ccc(NS(=O)(=O)c3ccc(F)cc3)cc2C1=O	·	·	-1	112*
CCOC(=O)c1c(-c2ccc(OC)cc2)csc1NC(=O)c1ccccc1[N+](=O)[O-]	2	-6	25	16
CC(C)(C)Nc1cccccc1=NCc1ccccc1	·	·	9	92*
COc1ccc(OC)c(NC(=O)CN(c2ccc(F)c(Cl)c2)S(C)(=O)=O)c1	0	8	-10	14
Cc1noc(COc2ccccc2)c1C(=O)Sc1ccc(F)cc1F	·	·	-2	123*
COc1cccc(S(=O)(=O)N2CCCC2C(=O)O)c1 (configuration not stated)	-5	3	-17	6
CCOC(=O)C1CCN(C(=O)N2c3ccccc3Sc3ccccc32)CC1	·	·	5	2
C[C@@H]1CN([C@H](C)CO)C(=O)Cc2cc(NS(=O)(=O)c3ccccc3)ccc2O[C@@H]1CN(C)Cc1ccc(Cl)c(Cl)c1	4	·	4	85*
C[C@@H]1CN([C@@H](C)CO)C(=O)c2cc(NC(=O)Nc3ccc(C(F)(F)F)cc3)ccc2O[C@H]1CN(C)Cc1ccc(C(F)(F)F)cc1	5	·	10	117*
SMILES	STK33 inh	p53 PUMA act	MITF inhib	NOMO-1 viab
CCOC(=O)C1CCCN(Cc2nc(N)nc(Nc3ccccc3)n2)C1 (configuration not stated)	-2	-16	6	113*
COc1ccc(OC)c(Nc2ncnc3c2cnn3-c2ccccc2)c1	-1	?	-105	-6
CC12CC3(C)CC(C)(C1)CC(CN=Cc1ccc(O)cc1)(C2)C3	·	·	-3	112*
COc1ccc(S(=O)(=O)N(C)C[C@@H]2Oc3c(NC(=O)c4nc5ccccc5s4)cccc3C(=O)N([C@H](C)CO)C[C@@H]2C)cc1	·	·	54	117*
C[C@@H]1CN([C@H](C)CO)C(=O)c2cc(NC(=O)Cc3ccccc3)ccc2O[C@H]1CN(C)Cc1ccc(C(=O)Nc2ccccc2N)cc1	·	·	8	61
CC(=O)Nc1c(N)c2ccccc2oc1=O	·	·	2	1
CC1(C)CC[C@]2(C(=O)O[C@@H]3O[C@H](CO)[C@@H](O)[C@H](O)[C@H]3O)CC[C@]3(C)C(=CCC4[C@@]5(C)C[C@@H](O)[C@H](O)[C@@](C)(COC(=O)c6cc(O)c(O)c(O)c6)C5[C@H](O)C[C@]43C)[C@@H]2C1 (some centres not stated)	9	-37	2	109*
C[C@@H]1CN([C@H](C)CO)C(=O)c2cc(NC(=O)Nc3ccc4c(c3)OCO4)ccc2O[C@H]1CN(C)Cc1ccncc1	7	3	1	-6
O=C(c1ccc(F)cc1)n1nc(-c2ccc(Cl)cc2)nc1NCc1ccco1	-5	150*	-82	104*
C[C@@H]1CN([C@@H](C)CO)C(=O)Cc2cc(NC(=O)c3ccncc3)ccc2O[C@@H]1CN(C)Cc1ccc(C(=O)Nc2ccccc2N)cc1	·	·	0	65
CC1=CCC[C@@H]2[C@](CCc3ccoc3)(C(=O)O)[C@H](C)CC[C@@]12C	-4	-10	-7	26
C[C@@H]1CN([C@@H](C)CO)C(=O)c2cc(NC(=O)Cc3ccccc3)ccc2O[C@@H]1CN(C)Cc1ccc(C(=O)Nc2ccccc2N)cc1	·	·	4	109*
COc1ccc(/C=C/C(=O)CC(=O)/C=C/c2cccc(O)c2OC)cc1O	123*	-11	36	115*
Cc1ccc(NC(=O)CSc2nc(-c3cccs3)cc(C(F)(F)F)n2)c([N+](=O)[O-])c1	8	-46	21	107*
C[C@H]1CN([C@@H](C)CO)C(=O)c2cccc(NC(=O)CCCCCC(=O)Nc3ccccc3N)c2O[C@H]1CN(C)Cc1ccc(-c2ccccc2)cc1	·	·	-8	122*
CCn1c(SCC(=O)Nc2ccc(Br)c(Cl)c2)nnc1-c1ccccc1F	1	-5	13	41
O=C(O)c1ccc(NCCCO)c([N+](=O)[O-])c1	2	-12	-27	27
C[C@@H]1CN([C@H](C)CO)C(=O)Cc2cc(NC(=O)Nc3cccc4ccccc34)ccc2O[C@@H]1CN(C)Cc1ccc(-c2ccccc2)cc1	3	·	0	94*
O=C(COc1ccc(Br)cc1Cl)Nc1ccccc1CO	2	75*	-13	16
C[C@@H]1CCCCO[C@H](CN(C)Cc2ccccc2)[C@@H](C)CN([C@H](C)CO)C(=O)c2cc(NC(=O)c3ccccc3)ccc2O1	5	·	7	27
CCN(CC)C(=O)c1sc(NC(=S)Nc2nc(C)cc(C)n2)c(C(=O)OC)c1C	-4	-5	-3	44
